Measurements taken from the supplement of paper PMC9694430.

How the values were obtained:
Experiment in all cases: thermal shift delta Tm vs DMSO control; higher = stronger stabilization (binding)
Details in all cases: 12.5 µM; protein concentration 2 µM
LOC_OS01G01410-cb001 = system: LOC_OS01G01410-cb001
How it was run: (§1)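 Purified, E. coli-expressed rice kinase domain constructs were tested by differential scanning fluorimetry in 96-well plates: 19.5 μl of 2 μM kinase in 100 mM potassium phosphate pH 7.5, 150 mM NaCl, 10% glycerol, 5 × SYPRO Orange, plus compound in DMSO. Fluorescence was read from 25°C to 95°C at 0.05°C/s. Melting temperatures came from Boltzmann fits, and the shift is the triplicate mean relative to protein with DMSO alone.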

LOC_OS01G02750-cb003 = system: LOC_OS01G02750-cb003
How it was run: as §1

LOC_OS01G10900-cb004 = system: LOC_OS01G10900-cb004
How it was run: as §1

LOC_OS01G13800-cb001 = system: LOC_OS01G13800-cb001
How it was run: as §1

LOC_OS01G14860-cb001 = system: LOC_OS01G14860-cb001
How it was run: as §1

LOC_OS01G21960-cb002 = system: LOC_OS01G21960-cb002
How it was run: as §1

LOC_OS01G39600-cb002 = system: LOC_OS01G39600-cb002
How it was run: as §1

LOC_OS01G48390-cb002 = system: LOC_OS01G48390-cb002
How it was run: as §1

LOC_OS01G51400-cb002 = system: LOC_OS01G51400-cb002
How it was run: as §1

LOC_OS01G52050-cb004 = system: T1, LOC_OS01G52050-cb004
T1 sequence (whole entry): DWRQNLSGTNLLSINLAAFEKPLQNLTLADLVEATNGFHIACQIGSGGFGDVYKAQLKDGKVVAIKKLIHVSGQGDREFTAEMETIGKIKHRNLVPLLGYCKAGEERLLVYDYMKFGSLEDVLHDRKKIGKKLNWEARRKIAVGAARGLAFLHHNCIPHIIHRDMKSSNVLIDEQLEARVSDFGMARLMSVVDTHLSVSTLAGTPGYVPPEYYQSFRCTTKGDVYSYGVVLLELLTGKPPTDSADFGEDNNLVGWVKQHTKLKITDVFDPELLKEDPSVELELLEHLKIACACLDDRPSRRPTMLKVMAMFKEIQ
How it was run: as §1

LOC_OS01G57100-cb003 = system: LOC_OS01G57100-cb003
How it was run: as §1

LOC_OS01G60330-cb001 = system: LOC_OS01G60330-cb001
How it was run: as §1

LOC_OS01G60700-cb002 = system: LOC_OS01G60700-cb002
How it was run: as §1

LOC_OS01G63280-cb003 = system: LOC_OS01G63280-cb003
How it was run: as §1

LOC_OS01G67340-cb003 = system: LOC_OS01G67340-cb003
How it was run: as §1

LOC_OS01G70970-cb002 = system: LOC_OS01G70970-cb002
How it was run: as §1

LOC_OS02G07810-cb001 = system: LOC_OS02G07810-cb001
How it was run: as §1

LOC_OS02G08530-cb003 = system: LOC_OS02G08530-cb003
How it was run: as §1

LOC_OS02G14120-cb001 = system: LOC_OS02G14120-cb001
How it was run: as §1

LOC_OS02G17970-cb001 = system: LOC_OS02G17970-cb001
How it was run: as §1

| Structure (SMILES) | thermal shift delta Tm (LOC_OS01G01410-cb001) [°C] | thermal shift delta Tm (LOC_OS01G02750-cb003) [°C] | thermal shift delta Tm (LOC_OS01G10900-cb004) [°C] | thermal shift delta Tm (LOC_OS01G13800-cb001) [°C] | thermal shift delta Tm (LOC_OS01G14860-cb001) [°C] | thermal shift delta Tm (LOC_OS01G21960-cb002) [°C] | thermal shift delta Tm (LOC_OS01G39600-cb002) [°C] | thermal shift delta Tm (LOC_OS01G48390-cb002) [°C] | thermal shift delta Tm (LOC_OS01G51400-cb002) [°C] | thermal shift delta Tm (LOC_OS01G52050-cb004) [°C] | thermal shift delta Tm (LOC_OS01G57100-cb003) [°C] | thermal shift delta Tm (LOC_OS01G60330-cb001) [°C] | thermal shift delta Tm (LOC_OS01G60700-cb002) [°C] | thermal shift delta Tm (LOC_OS01G63280-cb003) [°C] | thermal shift delta Tm (LOC_OS01G67340-cb003) [°C] | thermal shift delta Tm (LOC_OS01G70970-cb002) [°C] | thermal shift delta Tm (LOC_OS02G07810-cb001) [°C] | thermal shift delta Tm (LOC_OS02G08530-cb003) [°C] | thermal shift delta Tm (LOC_OS02G14120-cb001) [°C] | thermal shift delta Tm (LOC_OS02G17970-cb001) [°C] |
| --- | --- | --- | --- | --- | --- | --- | --- | --- | --- | --- | --- | --- | --- | --- | --- | --- | --- | --- | --- | --- |
| OC1CCC(Nc2ncc3nc(Nc4c(F)cc(F)cc4F)n([C@H]4CCOC4)c3n2)CC1 (stereo not given in full) [Tanzisertib(CC-930)] | 0.32 | 0.43 | 0.32 | 0.7 | 0.73 | 0.08 | 0.06 | 0.2 | 0.08 | 2.88 | 1.12 | 0.58 | 0.28 | 0.29 | 0.54 | 0.55 | -0.22 | 1.25 | 1.58 | 0.06 |
| Cc1nc(Nc2n[nH]c3c2CN(C(=O)N[C@H](CN(C)C)c2ccccc2)C3(C)C)c2sccc2n1 | 0.37 | 2.46 | 0.23 | -0.4 | 4.22 | 2.47 | 0.6 | 0.23 | 0.28 | 0.94 | 0.61 | -0.15 | 1.34 | 0.55 | 0.06 | 0.38 | 0.99 | 2.37 | 0.4 | 0.96 |
| Cc1cc(Nc2cc(CN3CCOCC3)c3nc(C)c(Cc4ccc(Cl)cc4F)n3n2)n[nH]1 | 2.97 | 3.19 | 1.89 | -0.62 | 7.26 | 2.02 | 2.41 | 5.72 | -0.5 | 1.05 | 0.41 | 3.94 | -0.8 | 0.12 | 1.73 | 1.25 | 0.19 | 0.8 | 8.86 | -0.03 |
| Clc1ccc(Nc2nnc(Cc3ccncc3)c3ccccc23)cc1 [Vatalanib (PTK787) 2HCl] | 0.99 | 0.12 | -0.92 | 0.36 | 0.31 | 0.21 | 0.01 | 0.44 | -0.2 | 0.04 | 1.4 | 1.02 | 5.09 | 2.03 | -0.72 | 0.27 | 0.26 | 0.34 | -0.4 | 0.47 |
| COCCOc1ccc2c(c1)ncn2-c1ccc2cccc(N3CCC(N)CC3)c2n1 | 0.39 | 7.25 | 1.08 | -0.56 | 1.89 | 3.75 | 2.09 | 0.21 | -0.08 | 10.9 | 1.13 | 0.82 | 0.15 | 1.35 | 2.25 | 8.53 | 0.59 | 3.85 | 11 | 0.26 |
| O=c1cc(N2CCOCC2)oc2c(-c3ccc4c(c3)OCCO4)csc12 | 0.37 | 2.36 | 3.38 | -0.36 | 2.26 | 0.76 | 0.21 | 1.47 | 0.47 | 4.58 | 0.23 | 0.29 | -0.31 | 0.2 | 0.35 | 0.12 | -0.78 | 0.62 | 1.45 | -0.32 |
| COCCOc1cnc2ccn([C@H](C)c3nnc4c(F)cc(-c5cnn(C)c5)cn34)c(=O)c2c1 | 0.44 | 0.28 | 0.34 | -0.27 | 0.15 | 0.42 | -0.26 | 0.28 | 0.32 | 0.4 | 0.7 | -0.01 | 0.32 | 0.22 | 0.31 | 0.36 | 0.15 | 0.71 | 1.22 | 0.15 |
| CCn1nc(C2CCN(C(=O)CCO)CC2)nc1-c1cnc(N)c(-c2nnc(C(C)(C)C)o2)n1 | 0.39 | 0.51 | 0.81 | 0.46 | 2.91 | 1.09 | 2.31 | 0.07 | -0.09 | 1.14 | 0.59 | 0.91 | 1.19 | 1.82 | 1.55 | 1.96 | 1.55 | 2.73 | 5.17 | 1.34 |
| C=CC(=O)N1CCC[C@@H](n2nc(-c3ccc(Oc4ccccc4)cc3)c3c(N)ncnc32)C1 | 0.18 | 0.65 | 0.59 | 0.2 | 0 | 0.24 | 0.74 | 0.52 | 0.21 | 0.5 | 1.42 | 1.09 | 0.54 | 3.76 | -0.23 | 1.12 | 0.96 | 1.16 | 0.34 | 0.6 |
| CN1CCN(S(=O)(=O)c2ccc(-c3cnc(N)c(C(=O)Nc4cccnc4)n3)cc2)CC1 | 4.52 | 1.3 | 0.3 | 0.58 | 7.62 | 1.87 | 0.71 | 0.96 | -0.02 | 1.17 | 1.13 | 1.53 | 1.31 | 0.13 | 0.5 | 1.05 | 0.28 | 1.13 | 2.21 | -0.31 |
| CNC(=O)c1cc(Oc2ccc(NC(=O)Nc3cc(C(C)(C)C)nn3-c3ccc4ncccc4c3)c(F)c2)ccn1 [Rebastinib (DCC-2036)] | 1.21 | 0.84 | 0.98 | 0.38 | 7.66 | 1.31 | 0.57 | 1.3 | 0.47 | 1.95 | 2.72 | 1.36 | 0.84 | 11.5 | 0.32 | 3.62 | 1.36 | 2.28 | 8.15 | 1.32 |
| COc1ccc(S(=O)(=O)N(CCO)c2ccccc2CN(C)C/C=C/c2ccc(Cl)cc2)cc1 [KN-93 Phosphate] | 0.65 | 0.92 | 0.7 | -0.08 | 0.51 | 0.96 | -0.38 | 0.66 | 0.28 | 0.47 | 2.05 | 2.19 | 0.56 | 0.11 | 0.92 | 0.38 | 0.44 | 0.66 | 0.97 | 0.03 |
